Test results as given in PubChem BioAssay.
Measured potencies and affinities stand elsewhere. A number with no mark means an inactive call. The rule behind the calls is not given here.

experiment: A2780 cell killing – plate reader, dry powder samples, cytotoxicity control, dose response (AID 743046); settings: A2780 ovarian cancer cytotoxicity; series mostly up to 35 µM; activity change, negative = cytotoxicity: at the top concentration;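 note: 0% = neutral control wells and -100% = cytotoxic reference compound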

In order of falling “activity change, negative = cytotoxicity” value:
1. C[C@@H]1CN([C@@H](C)CO)C(=O)c2cc(NC(=O)Nc3ccc(C(F)(F)F)cc3)ccc2O[C@@H](C)CCCCO[C@H]1CN(C)Cc1ccc(Cl)c(Cl)c1  89.8%
2. C[C@@H]1CN([C@@H](C)CO)C(=O)c2c(c3ccccc3n2C)-c2ccccc2CO[C@H]1CN(C)C(=O)Nc1ccc2c(c1)OCO2  18.5%
3. Cc1cccc(S(=O)(=O)N2CC[C@@H]3[C@H](CO)Nc4ccc(C5=CCCCC5)cc4[C@@H]32)c1  15.2%
4. C[C@H](CO)N1C[C@H](C)[C@@H](CN(C)Cc2ccc(Oc3ccccc3)cc2)OCc2ccccc2-c2c(n(C)c3ccccc23)C1=O  13.9%
5. C[C@@H]1CCCCO[C@@H](CN(C)CC2CCCCC2)[C@@H](C)CN([C@@H](C)CO)C(=O)c2cc(NC(=O)Nc3ccc(C(F)(F)F)cc3)ccc2O1  11%
6. C[C@@H]1CCCCO[C@@H](CN(C)Cc2ccccc2)[C@@H](C)CN([C@H](C)CO)C(=O)c2cc(NC(=O)Nc3ccc(C(F)(F)F)cc3)ccc2O1  8.39%
7. C[C@@H]1CCCCO[C@@H](CN(C)C(=O)C2CCCCC2)[C@H](C)CN([C@H](C)CO)C(=O)c2cc(NS(=O)(=O)c3ccc(Cl)cc3)ccc2O1  6.15%
8. CN1c2ccc(C#Cc3cccnc3)cc2[C@@H]2[C@@H](CCN2C(=O)Cc2cccnc2)[C@@H]1CO  -0.909%
9. COc1cccc(-c2ccc3c(c2)[C@@H]2[C@@H](CCN2C(=O)NC2CCCCC2)[C@H](CO)N3C)c1  -5.04%
10. C[C@@H]1CN([C@H](C)CO)C(=O)Cc2cc(NC(=O)Nc3ccc(F)cc3)ccc2O[C@H]1CN(C)C(=O)Nc1ccc(C(F)(F)F)cc1  -5.84%
11. C[C@H]1CCCCO[C@H](CN(C)S(=O)(=O)c2ccc(Cl)cc2)[C@@H](C)CN([C@@H](C)CO)C(=O)c2cc(NS(=O)(=O)c3ccc(Cl)cc3)ccc2O1  -7.24%
12. C[C@@H]1CN([C@@H](C)CO)C(=O)c2cc(NS(=O)(=O)c3ccc(F)cc3)ccc2O[C@@H](C)CCCCO[C@H]1CN(C)Cc1ccc(C(F)(F)F)cc1  -19.9%

In order of rising “activity change, negative = cytotoxicity” value:
1. C[C@H](CO)N1C[C@H](C)[C@@H](CN(C)Cc2ccc(C(F)(F)F)cc2)Oc2ccc(NS(=O)(=O)c3ccc(F)cc3)cc2CC1=O  17.8% [at 30 µM]
2. C[C@H]1CN([C@@H](C)CO)C(=O)c2c(c3ccccc3n2C)-c2ccccc2CO[C@@H]1CN(C)Cc1ccc(-c2ccccc2)cc1  22.8% [at 30 µM]

experiment: OVCAR8 cell viability loss – plate reader, dry powder samples, PAX8 project, dose response (AID 743197); settings: series mostly up to 35 µM; activity change, negative = cytotoxicity: at the top concentration

In order of falling “activity change, negative = cytotoxicity” value:
1. C[C@@H]1CCCCO[C@H](CN(C)CC2CCCCC2)[C@H](C)CN([C@H](C)CO)C(=O)c2cc(NS(=O)(=O)c3ccc(Cl)cc3)ccc2O1  28.3%
2. C[C@H](CO)N1C[C@H](C)[C@H](CN(C)Cc2ccc3c(c2)OCO3)Oc2ccc(NC(=O)Nc3cccc4ccccc34)cc2C1=O  24.7%
3. C[C@@H]1CCCCO[C@H](CN(C)Cc2ccc(C(F)(F)F)cc2)[C@H](C)CN([C@H](C)CO)C(=O)c2cc(NS(=O)(=O)c3ccc(F)cc3)ccc2O1  22.8%
4. C[C@@H]1CN([C@@H](C)CO)C(=O)Cc2cc(NC(=O)Nc3ccc(C(F)(F)F)cc3)ccc2O[C@H]1CN(C)S(=O)(=O)c1ccc(F)cc1  21.7%
5. C[C@@H]1CN([C@H](C)CO)C(=O)Cc2cc(NC(=O)Nc3ccc(F)cc3)ccc2O[C@@H]1CN(C)Cc1ccc(Cl)c(Cl)c1  21.7%
6. C[C@H](CO)N1C[C@H](C)[C@@H](CN(C)Cc2ccc(Cl)c(Cl)c2)OCCCC[C@H](C)Oc2ccc(NC(=O)Nc3ccc(C(F)(F)F)cc3)cc2C1=O  19.9%
7. O=S(=O)(c1ccc(F)cc1)N1C[C@H]2[C@@H](c3ccccc31)[C@H](CO)N2Cc1ccccc1Cl  19.6%
8. C[C@@H]1CN([C@H](C)CO)C(=O)c2cc(NC(=O)c3ccncc3)ccc2O[C@@H](C)CCCCO[C@H]1CN(C)Cc1ccc(C(F)(F)F)cc1  14.8%
9. C[C@H](CO)N1C[C@H](C)[C@@H](CN(C)CC2CCCCC2)Oc2ccc(NC(=O)Nc3ccc4c(c3)OCO4)cc2CC1=O  14%
10. COc1cccc(-c2ccc3c(c2)[C@@H]2[C@@H](CCN2C(=O)NC2CCCCC2)[C@H](CO)N3C)c1  13.5%
11. C[C@@H]1CN([C@@H](C)CO)C(=O)c2c(c3ccccc3n2C)-c2ccccc2CO[C@H]1CN(C)C(=O)Nc1ccc2c(c1)OCO2  13.3%
12. C[C@@H]1CCCCO[C@H](CN(C)C(=O)Nc2ccc(F)cc2)[C@@H](C)CN([C@@H](C)CO)C(=O)c2cc(NC(=O)Nc3ccc(C(F)(F)F)cc3)ccc2O1  9.31%
13. Cc1ccc(S(=O)(=O)N(C)C[C@H]2Oc3c(NC(=O)Nc4ccc(F)cc4)cccc3C(=O)N([C@@H](C)CO)C[C@H]2C)cc1  8.51%
14. C[C@H](CO)N1C[C@H](C)[C@H](CN(C)Cc2ccc(Cl)c(Cl)c2)Oc2c(NS(=O)(=O)c3ccc(Cl)cc3)cccc2C1=O  7.26%
15. O=C(C[C@@H]1C[C@H]2c3cc(NC(=O)C4CCOCC4)ccc3O[C@H]2[C@H](CO)O1)NCc1ccc(Oc2ccccc2)cc1  7.21%
16. Cc1cccc(S(=O)(=O)N2CC[C@@H]3[C@H](CO)Nc4ccc(C5=CCCCC5)cc4[C@@H]32)c1  6.11%
17. C[C@@H]1CCCCO[C@@H](CN(C)C(=O)C2CCCCC2)[C@H](C)CN([C@H](C)CO)C(=O)c2cc(NS(=O)(=O)c3ccc(Cl)cc3)ccc2O1  5.59%
18. C[C@H]1CN([C@@H](C)CO)C(=O)CCCn2nncc2CO[C@@H]1CN(C)C(=O)Nc1ccc(-c2cccs2)cc1  5.04%
19. C[C@@H]1CN([C@H](C)CO)C(=O)Cc2cc(NC(=O)Nc3ccc(F)cc3)ccc2O[C@H]1CN(C)C(=O)Nc1ccc(C(F)(F)F)cc1  4.38%
20. C[C@H]1CCCCO[C@H](CN(C)S(=O)(=O)c2ccc(Cl)cc2)[C@@H](C)CN([C@@H](C)CO)C(=O)c2cc(NS(=O)(=O)c3ccc(Cl)cc3)ccc2O1  3.04%
21. C[C@@H]1CN([C@@H](C)CO)C(=O)c2cc(NC(=O)Nc3ccc(C(F)(F)F)cc3)ccc2O[C@@H](C)CCCCO[C@H]1CN(C)Cc1ccc(Cl)c(Cl)c1  3.01%
22. C[C@@H]1CN([C@@H](C)CO)C(=O)c2ccccc2-c2ccccc2CO[C@H]1CN(C)Cc1ccccc1C(F)(F)F  2.86%
23. COc1ccccc1-c1ccc2c(c1)[C@H]1[C@H](CCN1S(=O)(=O)c1ccccc1F)[C@H](CO)N2  2.42%
24. C[C@@H]1CN([C@@H](C)CO)S(=O)(=O)c2ccc(C#Cc3ccccc3F)cc2O[C@H]1CN(C)CC1CCOCC1  1.77%
25. C[C@@H]1CCCCO[C@H](CN(C)C(=O)C2CCCCC2)[C@@H](C)CN([C@@H](C)CO)C(=O)c2cc(NC(=O)Nc3ccccc3)ccc2O1  1.53%
26. C[C@@H]1CCCCO[C@@H](CN(C)Cc2ccccc2)[C@@H](C)CN([C@H](C)CO)C(=O)c2cc(NC(=O)Nc3ccc(C(F)(F)F)cc3)ccc2O1  1.52%
27. O=C(C[C@H]1CC[C@H]2[C@@H](COC[C@@H](O)CN2S(=O)(=O)c2ccccc2Cl)O1)N1CCC(Cc2ccccc2)CC1  -0.134%
28. C[C@@H]1CCCCO[C@@H](CN(C)CC2CCCCC2)[C@@H](C)CN([C@@H](C)CO)C(=O)c2cc(NC(=O)Nc3ccc(C(F)(F)F)cc3)ccc2O1  -0.84%
29. CN1c2ccc(C#Cc3cccnc3)cc2[C@@H]2[C@@H](CCN2C(=O)Cc2cccnc2)[C@@H]1CO  -2.3%
30. C[C@H]1CCCCO[C@@H](CN(C)Cc2ccc(C(F)(F)F)cc2)[C@@H](C)CN([C@@H](C)CO)C(=O)c2cc(NS(=O)(=O)c3cccs3)ccc2O1  -2.77%
31. C[C@@H]1CCCCO[C@@H](CN(C)Cc2ccc(Cl)c(Cl)c2)[C@H](C)CN([C@@H](C)CO)C(=O)c2cc(NC(=O)Cc3ccccc3)ccc2O1  -4.87%
32. C[C@@H]1CN([C@@H](C)CO)C(=O)c2cc(NS(=O)(=O)c3ccc(F)cc3)ccc2O[C@@H](C)CCCCO[C@H]1CN(C)Cc1ccc(C(F)(F)F)cc1  -6.22%
33. C[C@H]1CCCCO[C@@H](CN(C)C(=O)c2ccccc2)[C@@H](C)CN([C@@H](C)CO)C(=O)c2cc(NC(=O)Nc3ccc(C(F)(F)F)cc3)ccc2O1  -6.67%
34. C[C@H](CO)N1C[C@H](C)[C@@H](CN(C)Cc2ccc(Oc3ccccc3)cc2)OCc2ccccc2-c2c(n(C)c3ccccc23)C1=O  -13.3%
35. C[C@@H]1CCCCO[C@@H](CN(C)C(=O)C2CCCCC2)[C@H](C)CN([C@H](C)CO)C(=O)c2cc(NC(=O)Nc3ccc(F)cc3)ccc2O1  -15.4%
36. C[C@@H]1CCCCO[C@@H](CN(C)Cc2ccc(C(F)(F)F)cc2)[C@H](C)CN([C@H](C)CO)C(=O)c2cc(NS(=O)(=O)c3ccc(Cl)cc3)ccc2O1  -27.4%

For C[C@@H]1CN([C@H](C)CO)C(=O)c2cc(NC(=O)c3ccccc3)ccc2O[C@@H](C)CCCCO[C@H]1CN(C)Cc1ccc(C(F)(F)F)cc1, the “activity change, negative = cytotoxicity” value was 51.9% [at 16 µM].

In order of rising “activity change, negative = cytotoxicity” value:
1. Cc1ccc(S(=O)(=O)N(C)C[C@H]2OCCCC[C@@H](C)Oc3ccc(NS(=O)(=O)c4ccc(F)cc4)cc3C(=O)N([C@@H](C)CO)C[C@H]2C)cc1  -1.61% [at 30 µM]
2. C[C@H]1CN([C@@H](C)CO)C(=O)c2c(c3ccccc3n2C)-c2ccccc2CO[C@@H]1CN(C)Cc1ccc(-c2ccccc2)cc1  11.9% [at 30 µM]
3. C[C@H](CO)N1C[C@H](C)[C@@H](CN(C)Cc2ccc(C(F)(F)F)cc2)Oc2ccc(NS(=O)(=O)c3ccc(F)cc3)cc2CC1=O  12.6% [at 30 µM]
